Data taken from publication PMC13494018.
A number with no mark means an inactive call. How the calls were made is not given here.

Molecular target: PDL1, Q9NZQ7
Sequence (Q9NZQ7 whole entry): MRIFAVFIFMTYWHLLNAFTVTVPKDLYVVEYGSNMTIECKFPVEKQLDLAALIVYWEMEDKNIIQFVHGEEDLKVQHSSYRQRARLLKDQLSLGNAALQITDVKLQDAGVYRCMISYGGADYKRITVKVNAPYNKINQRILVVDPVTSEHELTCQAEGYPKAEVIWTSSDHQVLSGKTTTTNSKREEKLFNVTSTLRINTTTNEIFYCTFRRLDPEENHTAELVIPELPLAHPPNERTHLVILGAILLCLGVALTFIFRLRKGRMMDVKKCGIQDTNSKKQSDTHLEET

Binder	binding in a display sort
d8r1_design_ppi_713_dldesign_0_cycle1_af2pred (protein) AEFLAQGRAAAAATSPANAAALEAAYAAAKAQEDKMEGMKILLATATTLAAASTPAEAVLIGKAAAYFIADLLS	not found
d8r1_design_ppi_661_dldesign_0_cycle1_af2pred (protein) AAADAAAAAAAATAGANAVAAAQLALELNPKSAIDLAEAAIAHFKKLAATGSPAVAAQANAAIAALEAVKAQAKKKLAAE	not found
d8r1_design_ppi_416_dldesign_0_cycle1_af2pred (protein) SDESARIKAETLGRISEAMREARRAAEEGDVERAREAAERAREAGREGAEKALELGDESTAESLRSTAEKVAERAERLAEEAAA	not found
d8r1_design_ppi_991_dldesign_0_cycle1_af2pred (protein) AEAARTAAIAKSIAGLAKLAEKAKDDKSVVRAAATAAAAAAAKDAALGKAAAERLKAAAEATPEEAIATLKAVAAEIAAAAAA	not found
d8r1_design_ppi_1247_dldesign_0_cycle0_af2pred (protein) SSDKENSKLIREAMKVIGETLAAARAAVAAGDLEAARAAVAEGVARLEEMAEKSKDEATRETLLRMAEALRAQGAKILA	not found
d8r1_design_ppi_820_dldesign_0_cycle1_af2pred (protein) AAEAQALLQTFEANVEGAKMMGEASSLPALVRYHAITKTSATLAARAKELGLEEAAAQIEARGKELAAEAKAGLEKELAA	not found
d8r1_design_ppi_786_dldesign_0_cycle1_af2pred (protein) SEEKEKLKKLAEKARAGAEAAKADPSKAAEYGKEAYELAKEALPESIAELFKKAVEKNPVSGLAFLAAYAKYKAES	not found
d8r1_design_ppi_227_dldesign_0_cycle1_af2pred (protein) GAKAKAKAVLDKAKEKLAEAMKAALDADESKKPEVYKLIAEAAAALAKGIAAYKAAKNEAQLKEAIAWFEKAIAAAEKAIKLAK	not found
d8r1_design_ppi_282_dldesign_0_cycle1_af2pred (protein) STDEELAAKAAALANLNKALAIATKFDPSVLADFKKIASLILDPNKKEEAVKLLNEKAKEAEAKDPAAGAALKAAAEEAKKI	not found
d8r1_design_ppi_1220_dldesign_0_cycle0_af2pred (protein) KEEEADKLAVEAMRLLGEAAELTKKATTKEQVEAAKKKAEEAKKKAEELLKVDPRKKGLAEALKSAAKKVLEAAEKKEKEL	not found
d8r1_design_ppi_442_dldesign_0_cycle1_af2pred (protein) DAAAVAAIAAAAAEAAGLYVRGRAASSKDPAEAKKYYAEADALVAAMLAAGAATSPAVAAAAAAAAATVAATRAALDAIKA	not found
d8r1_design_ppi_1191_dldesign_0_cycle1_af2pred (protein) AKAELKKKAEEYEKLYNAAKAALDVALADPSFSKSAKKAIAQAQVDAAKKALEAAKAYDPSQAPYWQAKLDAAQAALDAI	not found
d8r1_design_ppi_1356_dldesign_0_cycle0_af2pred (protein) SAELIAQTARAGAVMLAAGIAGTPEAAANAAAGTSLLLKAKAESTGSEELKALAERAAAAAATLKADPAAGRAALAALRDELEKLAK	not found
d8r1_design_ppi_1238_dldesign_0_cycle0_af2pred (protein) MEETKKLIEEARKLAEEARRALKEDKERALELLREAANKASKALALADEESEELAEEAKKVLAEISKVAKELAK	not found
d8r1_design_ppi_360_dldesign_0_cycle1_af2pred (protein) SEAYEKAVEEAAERVAALIKAAVAAGATPAEAWAAAAKKIEEERKKLKEKFGEEQAEEGARRITARAAKALLRAMAAREE	not found
d8r1_design_ppi_508_dldesign_0_cycle0_af2pred (protein) AGEEALEKAIKEVKELISEAAKALQESREKGIEKAKEGAKRAEKLKKEAAKEPLAERIGRVLESAKGFLEKLKEALEES	not found
d8r1_design_ppi_705_dldesign_0_cycle1_af2pred (protein) MSKLTQAMLHYGRALAAAVALADDPEAAGKAVSAEMAEAAKVAAAGSPEVQKQALEAGEIIVEQIKKVNPEVGAKAAEAVKTTLAKL	not found
d8r1_design_ppi_257_dldesign_0_cycle1_af2pred (protein) DEKDTATAEALGAISRAIAAAKALAATGDPEEAARLAEAARAAIAEALELAKKTTPSSQAAIEVAAARARAALDAALAKQAARAAA	not found
d8r1_design_ppi_1006_dldesign_0_cycle0_af2pred (protein) AAAAAAAKAARTKEVIAKMKELISEAMLAKSEGTGVEALKKAAEEAKKLAKEAKAAGDTAAATVANNAAAFLETAAKAEEEAK	not found

Binder	binding in a display sort
d8r1_design_ppi_568_dldesign_0_cycle0_af2pred (protein) AGEALNLAARGLIAAGEAGDAEAAAQAAALLAKATAALAAGDEAAAKAYAAEAAAVADPEKAPEAEAVKAAAAA	not found
d8r1_design_ppi_14_dldesign_0_cycle1_af2pred (protein) AAAVAAAIEAAMRAAMPSDPAKAAELAALIAAKGLAGAKEAARKAMELFREDPELGKQAFAGVDAARAILAAA	binds (active)
d8r1_design_ppi_1314_dldesign_0_cycle0_af2pred (protein) SSEEEEAKRLAARAARAAARRLEEAAEERAAEDPEAARRAAEEGRRLAEEAEKGNAEEAKRALTEITRLLREVLA	not found
d8r1_design_ppi_286_dldesign_0_cycle0_af2pred (protein) SNEENAENLRLAGRAIEGVAESASAKQTADHLNNVATAAAKIDAETGKKLKAIGEEVLKTGDAKEGGEKAKKVLEEAAEKFK	not found
d8r1_design_ppi_198_dldesign_0_cycle1_af2pred (protein) AAAALQAAAAAAAARLEKLAEEAAADPRLAPAAAAARAAAAQARANPAIAAQLAANTEAFVATYRAAVEEK	not found
d8r1_design_ppi_310_dldesign_0_cycle1_af2pred (protein) ALAAALNSVAALAKLAAELLETDPAAGKQLAKNVAVALAKLGLTEEAARLKAATPEELKAVAKEAAAAAKAAAAALA	not found
d8r1_design_ppi_1305_dldesign_0_cycle1_af2pred (protein) MEAEKLAKELLEKAKELAALPMGEASKAAAALAKEYAAKNPEVALKAAKIAYEKAVKDPSVSSKVRQLLAAALAEATYELKKKKAAA	not found
d8r1_design_ppi_1486_dldesign_0_cycle1_af2pred (protein) MKELEEAKKEAEKAREELLKAAKEAAKVDPTVATGANNAAEGAKVLIESGSLGAARAGKAIAEAALKKAQAVLDAAQKA	not found
d8r1_design_ppi_59_dldesign_0_cycle1_af2pred (protein) MSELSEKLIEAAIAAHRAAAELAALGAPAEAAAHRAKAAKLFGEARKLIQEGDEEKAKKALEEAEALAAAAAAAAKKARAAAAAA	not found
d8r1_design_ppi_623_dldesign_0_cycle0_af2pred (protein) SAAAAAAAAAAKAALAAAKKKAEEAVKLTPEEAAKVLGEIAAAATAALAAATDAADRAALRAAAAEVFSTGAKNLAKAAKKAEE	not found
d8r1_design_ppi_487_dldesign_0_cycle0_af2pred (protein) AAAEAAKAALAAEGERLLEEAERNLKIAKEGNGEEAAKASRNTLLNLAELTKLADEAAAADPAAGKVGAELLARLREILREIEAVNLA	not found
d8r1_design_ppi_901_dldesign_0_cycle1_af2pred (protein) AAAAARADIATLLAFMTKAIAEGDESAANMAANGAIASGAKAGPELAAQAAAEAAAARAAALAAKAAAAA	not found
d8r1_design_ppi_493_dldesign_0_cycle1_af2pred (protein) SDARIAGAVAIMRLGAADADAATGAALREVGAAFAVSPEAGVAKAAELAAALAAARTPAAAAAGAARLAAATALGVAIAAAGA	not found
d8r1_design_ppi_948_dldesign_0_cycle0_af2pred (protein) SEEAKKKYEEEKKKLEELRKEAEKLAAADPAAGGAIATLIDNGIAAGDKLYEAGSVESAAKLLESVREKAERLLAELRAAVAA	not found
d8r1_design_ppi_1191_dldesign_0_cycle0_af2pred (protein) AAAALAAQAAAYTATYNAASAALAVALADPSFSPQSQKNIAQSQVDAATKALEAATAYDPAQAAAWQAALDAAQAQLAAI	not found
d8r1_design_ppi_457_dldesign_0_cycle1_af2pred (protein) AAAKAAAAAEAEALIAKAEAVVKAIKDFTALAAASTPEDGAAALRAAENLKTTAVDLATQAAALAKALGRPDLATRATAVAQAAKDAM	not found
d8r1_design_ppi_20_dldesign_0_cycle1_af2pred (protein) KEEKAEKMKKEAEKYVERAKADAAKLAGSPQAATAAKLAASAEKSAELMKKALEEGDFGLAEVFLAAAKAAAEQLAKMAAA	not found
d8r1_design_ppi_31_dldesign_0_cycle1_af2pred (protein) DKYSQMAEVWGMLSEVVARVAAELGPEAAEEAIKRAGEAASAAAKDVEEGEKKAKEVKEWADKQLAAAAA	not found
d8r1_design_ppi_750_dldesign_0_cycle1_af2pred (protein) SRLEEARAIAERAAAEAAAAGNVAEAVAIAQRGAAEVVRTLSPEPVEAKAEVLAHHAELAQAVIDALTAAE	not found
